Reference: PubChem BioAssay (Tox21)
A number with no mark means an inactive call. Inconclusive results are not listed. Where a call stands in place of a potency, no number is given. Active and inactive are the calls of the source. Unless noted, calls come from the whole dose curve.

What was measured:
[1] = Nuclear factor erythroid 2-related factor 2/antioxidant responsive element (Nrf2/ARE) small molecule agonists: qHTS cell viability counter screen in human keratinocytes (AID 1919968; active = well fitted curve in the direction sought with a large enough effect in the repeat runs; an effect the other way counts as inactive or inconclusive; note: nearly all actives have a fitted effect of over 55% in size; note: potency is the fitted concentration of half-maximal effect)
Procedure, shortened: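 Cells of the KeratinoSens line were plated at 1,500 per well and left for 5 h before compound transfer from DMSO stocks. After a 23 h incubation (37 C, 5% CO2), CellTiter-Fluor was added. Signal was taken as fluorescence intensity 1 h later.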

[2] = Nuclear factor erythroid 2-related factor 2/antioxidant responsive element (Nrf2/ARE) small molecule agonists: luciferase reporter gene qHTS assay in human keratinocytes (AID 1919969); note: nearly all actives have a fitted effect of over 35% in size; note: potency is the fitted concentration of half-maximal effect
[3] = target: Gonadotropin-releasing hormone receptor (Homo sapiens) (UniProt P30968); assay: Human gonadotropin-releasing hormone receptor (GnRHR) small molecule agonists, calcium flux assay in GnRHR-HEK293 cells (AID 1920063); note: nearly all actives have a fitted effect of over 35% in size
Chain of Gonadotropin-releasing hormone receptor (Homo sapiens) (P30968 whole entry, looked up): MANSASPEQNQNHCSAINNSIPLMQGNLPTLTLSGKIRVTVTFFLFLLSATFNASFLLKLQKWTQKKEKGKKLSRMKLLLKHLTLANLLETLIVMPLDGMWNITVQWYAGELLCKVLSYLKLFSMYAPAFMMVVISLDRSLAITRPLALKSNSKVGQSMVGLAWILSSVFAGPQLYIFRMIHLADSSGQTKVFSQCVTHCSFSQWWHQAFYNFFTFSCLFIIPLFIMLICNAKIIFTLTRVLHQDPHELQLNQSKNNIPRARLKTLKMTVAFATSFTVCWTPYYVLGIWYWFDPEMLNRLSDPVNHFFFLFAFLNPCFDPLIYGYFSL
Procedure, shortened: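 Compounds dissolved in DMSO are pin-transferred onto dye-loaded GnRHR-HEK293 cells, which were seeded 18 h before at 37 C/5% CO2. Calcium signal is read as fluorescence intensity at 1 s intervals for 3 min.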

[4] = target: KiSS-1 receptor (Homo sapiens) (UniProt Q969F8); assay: Human kisspeptin (KISS1R) small molecule agonists, calcium flux assay in KISS1R-HEK293 cells (AID 1920064; active = well fitted curve in the direction sought with a large enough effect in the repeat runs; an effect the other way counts as inactive or inconclusive)
Chain of KiSS-1 receptor (Homo sapiens) (Q969F8 whole entry, looked up): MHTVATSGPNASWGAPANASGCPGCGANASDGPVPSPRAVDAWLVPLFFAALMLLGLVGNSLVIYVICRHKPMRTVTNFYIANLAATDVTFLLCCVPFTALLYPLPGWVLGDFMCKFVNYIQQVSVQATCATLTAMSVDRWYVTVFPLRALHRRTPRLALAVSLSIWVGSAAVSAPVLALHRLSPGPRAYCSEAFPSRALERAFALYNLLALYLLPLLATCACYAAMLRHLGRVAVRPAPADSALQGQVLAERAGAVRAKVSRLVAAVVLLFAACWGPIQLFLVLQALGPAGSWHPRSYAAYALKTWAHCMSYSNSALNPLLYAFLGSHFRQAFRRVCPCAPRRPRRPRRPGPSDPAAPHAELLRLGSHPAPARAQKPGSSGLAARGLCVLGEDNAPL
Procedure, shortened: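 Cell line: HEK293, stable human KISS1R. Dye loading 1 h at 37 C after 18 h culture. Read: kinetic fluorescence, 480/540 nm, 3 min at 1 s intervals.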

[5] = G protein-coupled receptor (GPCR) small molecule agonists, calcium flux assay: HEK293 wild type cell line counter screen (AID 1920065)
Procedure, shortened: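 Tox21 10K compounds, 15 concentrations each in triplicate, pin-transferred in DMSO onto dye-loaded cells; kinetic read at 480/540 nm for 3 min, 1 s intervals.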

[6] = p53 small molecule agonists, cell-based qHTS assay with human liver microsomes (AID 1963577);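 note: p53 response element beta-lactamase reporter cells with liver microsomes plus NADPH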
Procedure, shortened: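 With metabolic activation: human liver microsomes (0.5 mg/mL final) plus NADPH (0.5 mg/mL final) added alongside compounds to p53RE-bla cells; 16 h 37 C exposure; beta-lactamase read by LiveBLAzer fluorescence.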

[7] = p53 small molecule agonists, cell-based qHTS assay with rat liver microsomes (AID 1963578)
Procedure, shortened: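 Metabolic activation by rat liver microsomes and NADPH, each 0.5 mg/mL final, added right after compounds to p53RE-bla reporter cells (4,000/well, plated 5 h earlier). 16 h at 37 C, then LiveBLAzer substrate for 2 h at room temperature in the dark; fluorescence read-out.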

[8] = p53 small molecule agonists, cell-based qHTS assay with rat liver microsomes: qHTS cell viability counter screen (AID 1963580); note: nearly all actives have a fitted effect of over 45% in size
Procedure, shortened: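 Cytotoxicity counter screen: intracellular ATP read by CellTiter-Glo luminescence in the p53 reporter wells. HCT-116 p53RE-bla cells were treated for 16 h at 37 C alongside rat liver microsomes and NADPH, each 0.5 mg/mL final.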

[9] = p53 small molecule agonists, cell-based qHTS assay: qHTS cell viability counter screen (AID 1963581); note: nearly all actives have a fitted effect of over 45% in size
Procedure, shortened: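 ATP content measured by luminescence in HCT-116 p53RE-bla cells treated 16 h at 37 C, same wells as the reporter screen.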

[10] = target: 5-hydroxytryptamine receptor 2A (Homo sapiens) (UniProt P28223); assay: 5-hydroxytryptamine receptor 2A (HTR2A) small molecule antagonists, cell-based qHTS assay (AID 1963586); note: nearly all actives have a fitted effect of over 45% in size; note: potency is the fitted concentration of half-maximal effect
Chain of 5-hydroxytryptamine receptor 2A (Homo sapiens) (P28223 whole entry, looked up): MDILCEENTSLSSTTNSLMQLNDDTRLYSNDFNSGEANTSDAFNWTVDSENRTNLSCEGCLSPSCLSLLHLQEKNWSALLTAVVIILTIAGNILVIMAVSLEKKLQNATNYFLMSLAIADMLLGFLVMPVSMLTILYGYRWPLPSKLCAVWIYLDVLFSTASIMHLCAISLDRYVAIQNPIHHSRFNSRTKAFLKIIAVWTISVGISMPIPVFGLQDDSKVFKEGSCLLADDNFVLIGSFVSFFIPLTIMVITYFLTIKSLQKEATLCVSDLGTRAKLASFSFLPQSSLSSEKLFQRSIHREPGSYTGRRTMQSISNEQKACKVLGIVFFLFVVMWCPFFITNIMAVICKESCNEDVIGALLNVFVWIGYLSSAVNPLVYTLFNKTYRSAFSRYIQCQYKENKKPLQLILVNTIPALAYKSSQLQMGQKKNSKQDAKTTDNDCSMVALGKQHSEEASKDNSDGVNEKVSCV
Procedure, shortened: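 CHO cells stably expressing human HTR2A were plated for 18 h at 37 C, then loaded with calcium dye for 1 h. Compounds were preincubated 5 min at room temperature before DOI (4 nM solution) was added. Kinetic fluorescence was read for 3 min.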

[11] = target: 5-hydroxytryptamine receptor 2A (Homo sapiens) (UniProt P28223); assay: 5-hydroxytryptamine receptor 2A (HTR2A) small molecule agonists, cell-based qHTS assay (AID 1963587); note: nearly all actives have a fitted effect of over 30% in size; note: potency is the fitted concentration of half-maximal effect
Procedure, shortened: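 Kinetic calcium-flux fluorescence (2 min, 1 sec intervals) after compound addition in agonist mode. HTR2A-CHO cells were cultured 18 h, then dye-loaded 1 h at 37 C.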

[12] = target: Muscarinic acetylcholine receptor M1 (Homo sapiens) (UniProt P11229); assay: Cholinergic receptor muscarinic 1 (CHRM1) small molecule antagonists, cell-based qHTS assay (AID 1963588); note: nearly all actives have a fitted effect of over 40% in size
Chain of Muscarinic acetylcholine receptor M1 (Homo sapiens) (P11229 whole entry, looked up): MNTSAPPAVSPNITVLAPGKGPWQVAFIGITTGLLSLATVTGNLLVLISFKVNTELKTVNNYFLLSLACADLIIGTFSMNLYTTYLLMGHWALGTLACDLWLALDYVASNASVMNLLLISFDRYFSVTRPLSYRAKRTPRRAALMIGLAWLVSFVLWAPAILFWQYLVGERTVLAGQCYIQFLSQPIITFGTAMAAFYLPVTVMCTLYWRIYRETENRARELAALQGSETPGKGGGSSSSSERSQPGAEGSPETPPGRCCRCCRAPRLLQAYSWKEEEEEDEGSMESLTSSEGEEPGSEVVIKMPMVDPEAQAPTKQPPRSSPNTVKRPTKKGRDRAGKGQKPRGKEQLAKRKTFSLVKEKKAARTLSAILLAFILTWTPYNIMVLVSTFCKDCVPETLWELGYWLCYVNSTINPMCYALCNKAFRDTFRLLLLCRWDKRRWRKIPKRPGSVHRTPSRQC
Procedure, shortened: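 Compounds were tested at 15 concentrations in three independent runs. Dye-loaded CHRM1-CHO cells were exposed 5 min at room temperature before stimulation by acetylcholine added at 50nM. Intracellular calcium was read kinetically on FDSS for 3 min.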

[13] = target: Muscarinic acetylcholine receptor M1 (Homo sapiens) (UniProt P11229); assay: Cholinergic receptor muscarinic 1 (CHRM1) small molecule agonists, cell-based qHTS assay (AID 1963589); note: nearly all actives have a fitted effect of over 35% in size
Procedure, shortened: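 Homogeneous fluorescence calcium flux, agonist mode. Human M1-expressing CHO cells; compound dosed at 15 concentrations, three independent runs; signal sampled every 1 sec.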

[14] = cAMP Responsive Elements (CRE) small molecule agonists, cell-based qHTS assay (AID 1963590)
Procedure, shortened: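 HEK 293T cells stably bearing CRE-bla were plated at 2,000 cells per well and rested 18 h. Compounds, positive controls or DMSO were added for 3 h at 37 C. LiveBLAzer B/G substrate was then loaded for 2 h at room temperature.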

[15] = cAMP Responsive Elements (CRE) small molecule antagonists, cell-based qHTS assay (AID 1963591; active = well fitted inhibition curve with a large enough effect in the signal ratio in the repeat runs, not every such curve was filed as active; the % refers to the signal ratio)
Procedure, shortened: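 First, CRE-bla HEK293T cells settled 18 h at 37 C. Next, compound and 0.25 uM final NKH477 were applied for 3 h. Last, LiveBLAzer B/G substrate was loaded for 2 h at room temperature.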

[16] = target: Beta-2 adrenergic receptor (Homo sapiens) (UniProt P07550); assay: Adrenergic beta2 receptor (ADRB2) small molecule antagonists, cell-based qHTS assay (AID 1963592); note: series mostly up to about 92 µM; nearly all actives have a fitted effect of over 50% in size
Chain of Beta-2 adrenergic receptor (Homo sapiens) (P07550 whole entry, looked up): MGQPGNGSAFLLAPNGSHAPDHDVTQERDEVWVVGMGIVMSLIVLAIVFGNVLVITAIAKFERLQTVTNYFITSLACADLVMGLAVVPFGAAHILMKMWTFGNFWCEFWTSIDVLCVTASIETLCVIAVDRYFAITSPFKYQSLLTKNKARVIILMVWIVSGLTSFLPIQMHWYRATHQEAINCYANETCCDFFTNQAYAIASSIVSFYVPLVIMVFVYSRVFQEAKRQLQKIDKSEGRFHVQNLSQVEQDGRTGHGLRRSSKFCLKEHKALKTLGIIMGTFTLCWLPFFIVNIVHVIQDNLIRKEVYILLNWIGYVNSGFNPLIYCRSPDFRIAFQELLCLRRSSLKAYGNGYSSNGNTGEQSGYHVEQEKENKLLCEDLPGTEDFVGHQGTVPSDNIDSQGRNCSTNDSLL
Procedure, shortened: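 Assay format: CHO-ADRB2 cells, 18-20hr seeding at 37C/5% CO2, then compound plus 1nM isoproterenol agonist mix for 0.5hr RT. Homogeneous time-resolved fluorescence cAMP detection after 1hr, expressed as 665/615 nm ratio.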

[17] = target: Beta-2 adrenergic receptor (Homo sapiens) (UniProt P07550); assay: Adrenergic beta2 receptor (ADRB2) small molecule agonists, cell-based qHTS assay (AID 1963593);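 note: CHO cells stably overexpressing human ADRB2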
Procedure, shortened: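 CHO cells stably over-expressing ADRB2 were plated overnight at 37C, then dosed with compounds plus a stimulation mix containing 100uM IBMX and 25uM Ro-20-1724 for 0.5hr at room temperature. cAMP was measured by HTRF competition, 1hr.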

[18] = target: D(2) dopamine receptor (Homo sapiens) (UniProt P14416); assay: Dopamine D2 receptor (DRD2) small molecule agonists, cell-based qHTS assay (AID 1963594); note: nearly all actives have a fitted effect of over 35% in size
Chain of D(2) dopamine receptor (Homo sapiens) (P14416 whole entry, looked up): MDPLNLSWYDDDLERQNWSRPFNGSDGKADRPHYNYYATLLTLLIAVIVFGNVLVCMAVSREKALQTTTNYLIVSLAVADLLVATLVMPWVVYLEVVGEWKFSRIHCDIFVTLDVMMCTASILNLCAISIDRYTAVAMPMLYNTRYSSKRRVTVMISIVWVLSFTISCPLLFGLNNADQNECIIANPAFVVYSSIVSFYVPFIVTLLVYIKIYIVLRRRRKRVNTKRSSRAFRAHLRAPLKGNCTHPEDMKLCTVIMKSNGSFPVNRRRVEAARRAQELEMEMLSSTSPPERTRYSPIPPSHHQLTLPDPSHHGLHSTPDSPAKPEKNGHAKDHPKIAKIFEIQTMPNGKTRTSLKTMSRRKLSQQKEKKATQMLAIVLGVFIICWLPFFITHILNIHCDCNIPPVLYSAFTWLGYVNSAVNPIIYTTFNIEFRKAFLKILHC
Procedure, shortened: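 cAMP accumulation in DRD2-HEK293 cells measured by HTRF after 1 h detection; compounds added 10 min before NKH477 (200nM […]) forskolin-analogue stimulation, 30 min at room temperature, with Ro20-1724 present at 0.1 mM final.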

[19] = target: D(2) dopamine receptor (Homo sapiens) (UniProt P14416); assay: Dopamine D2 receptor (DRD2) small molecule antagonists, cell-based qHTS assay (AID 1963595; active = well fitted inhibition curve with a large enough effect in the signal ratio in the repeat runs, with a control signal flat; the % refers to the signal ratio)
Procedure, shortened: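 Antagonism was scored as restored cAMP in HEK293-DRD2 cells. These cells were stimulated with 200 nM NKH477 and 12 nM quinpirole for 30 min at room temperature, in the presence of 0.1 mM Ro20-1724.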

[20] = p53 small molecule agonists, cell-based qHTS assay (AID 1963582; active = well fitted activation curve with a large enough effect in the signal ratio in the repeat runs, not every such curve was filed as active; the % refers to the signal ratio)
Procedure, shortened: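 16 h compound exposure (37 C) of p53 response element–bla cells, preceded by 5 h recovery at 37 C/5% CO2; read-out via LiveBLAzer B/G FRET substrate, 2 h RT, fluorescence intensity.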

Compound: Cc1cc(C(C)(C)C)c(O)c(C)c1Cn1c(=O)n(Cc2c(C)cc(C(C)(C)C)c(O)c2C)c(=O)n(Cc2c(C)cc(C(C)(C)C)c(O)c2C)c1=O
- Potency [1]: inactive
- Potency [2]: inactive
- Potency [3]: inactive
- outcome [4]: inactive
- outcome [5]: inactive
- Potency [6]: inactive
- Potency [7]: inactive
- Potency [8]: inactive
- Potency [9]: inactive
- Potency [10]: inactive
- Potency [11]: inactive
- Potency [12]: inactive
- Potency [13]: inactive
- Potency [14]: inactive
- Potency [15]: inactive
- Potency [16]: inactive
- Potency [17]: inactive
- Potency [18]: inactive
- Potency [19]: inactive

Compound: O=Cc1cccc(Br)c1
- Potency [1]: inactive
- Potency [2]: inactive
- Potency [3]: inactive
- outcome [4]: inactive
- outcome [5]: inactive
- Potency [6]: inactive
- Potency [7]: inactive
- Potency [8]: inactive
- Potency [9]: inactive
- Potency [10]: inactive
- Potency [12]: inactive
- Potency [13]: inactive
- Potency [14]: inactive
- Potency [15]: inactive
- Potency [16]: inactive
- Potency [17]: inactive
- Potency [18]: inactive
- Potency [19]: inactive

Compound: C[C@H]1O[C@H](O[C@H]2[C@H](O)[C@@H](O)[C@@H](O[C@H]3[C@H](O)[C@@H](O)[C@H](O)O[C@@H]3CO)O[C@@H]2CO)[C@H](O)[C@@H](O)[C@@H]1N[C@H]1C=C(CO)[C@@H](O)[C@H](O)[C@H]1O
- Potency [1]: inactive
- Potency [2]: inactive
- Potency [3]: inactive
- outcome [4]: inactive
- outcome [5]: inactive
- Potency [6]: inactive
- Potency [7]: inactive
- Potency [8]: inactive
- Potency [9]: inactive
- Potency [20]: inactive
- Potency [14]: inactive
- Potency [15]: inactive
- Potency [16]: inactive
- Potency [17]: inactive
- Potency [18]: inactive
- Potency [19]: inactive

Compound: CC(=O)O[C@H]1C[C@@H]2CC[C@@H]3[C@H](CC[C@@]4(C)[C@H]3C[C@H]([N+]3(C)CCCCC3)[C@@H]4OC(C)=O)[C@@]2(C)C[C@@H]1N1CCCCC1
- Potency [1]: inactive
- Potency [2]: inactive
- Potency [3]: inactive
- outcome [4]: inactive
- outcome [5]: inactive
- Potency [6]: inactive
- Potency [7]: inactive
- Potency [8]: inactive
- Potency [9]: inactive
- Potency [20]: inactive
- Potency [14]: inactive
- Potency [15]: inactive
- Potency [18]: inactive
- Potency [19]: inactive

Compound: CN1CCC[C@@H]1Cc1c[nH]c2ccc(CCS(=O)(=O)c3ccccc3)cc12
- Potency [1]: inactive
- Potency [2]: inactive
- Potency [3]: inactive
- outcome [4]: inactive
- outcome [5]: inactive
- Potency [6]: inactive
- Potency [7]: inactive
- Potency [8]: inactive
- Potency [20]: inactive
- Potency [10]: 365 nM (active)
- Potency [11]: 107 nM (active)
- Potency [12]: inactive
- Potency [13]: inactive
- Potency [14]: inactive
- Potency [15]: inactive
- Potency [18]: inactive
- Potency [19]: inactive

Compound: C=CC(C)(O)CCCC(C)CCCC(C)CCCC(C)C (stereo unspecified)
- Potency [1]: inactive
- Potency [2]: inactive
- Potency [3]: inactive
- outcome [4]: inactive
- outcome [5]: inactive
- Potency [6]: inactive
- Potency [7]: inactive
- Potency [8]: inactive
- Potency [20]: inactive
- Potency [10]: inactive
- Potency [11]: inactive
- Potency [12]: inactive
- Potency [13]: inactive
- Potency [14]: inactive
- Potency [15]: inactive
- Potency [16]: inactive
- Potency [18]: inactive
- Potency [19]: inactive

Compound: CN1CCN(c2c(F)cc3c(=O)c(C(=O)O)cn(CCF)c3c2F)CC1
- Potency [1]: inactive
- Potency [2]: inactive
- Potency [3]: inactive
- outcome [4]: inactive
- outcome [5]: inactive
- Potency [6]: inactive
- Potency [7]: inactive
- Potency [8]: inactive
- Potency [9]: inactive
- Potency [20]: inactive
- Potency [14]: inactive
- Potency [18]: inactive
- Potency [19]: inactive

Compound: N[C@H](C(=O)O)[C@@H](O)c1ccc(O)c(O)c1
- Potency [1]: inactive
- Potency [2]: inactive
- Potency [3]: inactive
- outcome [4]: inactive
- outcome [5]: inactive
- Potency [6]: inactive
- Potency [8]: inactive
- Potency [9]: inactive
- Potency [20]: inactive
- Potency [10]: inactive
- Potency [11]: inactive
- Potency [12]: inactive
- Potency [13]: inactive
- Potency [14]: inactive
- Potency [15]: inactive
- Potency [16]: inactive
- Potency [18]: inactive
- Potency [19]: inactive

Compound: Cc1ccc(-n2[nH]c(C)c(N=Nc3cccc(-c4cccc(C(=O)O)c4)c3O)c2=O)cc1C
- Potency [1]: 26600 nM (active)
- Potency [2]: inactive
- Potency [3]: inactive
- outcome [4]: inactive
- outcome [5]: inactive
- Potency [6]: inactive
- Potency [7]: inactive
- Potency [8]: inactive
- Potency [11]: inactive
- Potency [12]: inactive
- Potency [13]: inactive
- Potency [15]: inactive
- Potency [16]: inactive
- Potency [18]: inactive
- Potency [19]: inactive

Compound: O=c1cc(-c2ccccc2)oc2ccc3ccccc3c12
- Potency [1]: inactive
- Potency [2]: 486 nM (active)
- Potency [3]: inactive
- outcome [4]: inactive
- outcome [5]: inactive
- Potency [6]: inactive
- Potency [7]: inactive
- Potency [20]: inactive
- Potency [18]: inactive
- Potency [19]: inactive

Compound: CCOCC(O)COc1ccc(NC(=O)CC[S+](C)C)cc1 (stereo unspecified)
- Potency [1]: inactive
- Potency [2]: inactive
- Potency [3]: inactive
- outcome [4]: inactive
- outcome [5]: inactive
- Potency [6]: inactive
- Potency [7]: inactive
- Potency [9]: inactive
- Potency [20]: inactive
- Potency [10]: inactive
- Potency [11]: inactive
- Potency [12]: inactive
- Potency [13]: inactive
- Potency [14]: inactive
- Potency [15]: inactive
- Potency [16]: inactive
- Potency [17]: inactive
- Potency [19]: inactive

Compound: CC(C)Cn1cnc2c(N)nc3ccccc3c21
- activity change, negative = cytotoxicity [1]: -5.63% [at 19 µM]
- activity, positive = activation [2]: 7.96% [at 19 µM]
- activity change [3]: -1.43% [at 11.8 µM, active compounds read high]
- activation [4]: 1.32% [at 15.8 µM]
- activation [5]: -0.0034% [at 11.8 µM]
- activation [6]: 13.5% [at 13.5 µM]
- activation [7]: -0.62% [at 13.6 µM]
- activity change, negative = cytotoxicity [8]: -0.545% [at 13.5 µM]
- activity change, negative = inhibition [15]: 2.85% [at 18.9 µM]
- activity change, negative = inhibition [16]: -12.1% [at 19 µM]
